Source: the supplement of paper PMC3334620
Whole data set: some 33,000 sequences, median “E-score (-0.5 to 0.5)” near -0.041, cut for the highest 2% near 0.37. The full list was thinned out, with the highest values kept by preference.

biological target: T1, Ecm22 (UniProt Q05958); assay: PBM E-score (8-mer binding enrichment) (E-score (-0.5 to 0.5)); higher = stronger / more preferred TF binding; settings: protein concentration: 200 nM; construct: GST-full length
T1 sequence: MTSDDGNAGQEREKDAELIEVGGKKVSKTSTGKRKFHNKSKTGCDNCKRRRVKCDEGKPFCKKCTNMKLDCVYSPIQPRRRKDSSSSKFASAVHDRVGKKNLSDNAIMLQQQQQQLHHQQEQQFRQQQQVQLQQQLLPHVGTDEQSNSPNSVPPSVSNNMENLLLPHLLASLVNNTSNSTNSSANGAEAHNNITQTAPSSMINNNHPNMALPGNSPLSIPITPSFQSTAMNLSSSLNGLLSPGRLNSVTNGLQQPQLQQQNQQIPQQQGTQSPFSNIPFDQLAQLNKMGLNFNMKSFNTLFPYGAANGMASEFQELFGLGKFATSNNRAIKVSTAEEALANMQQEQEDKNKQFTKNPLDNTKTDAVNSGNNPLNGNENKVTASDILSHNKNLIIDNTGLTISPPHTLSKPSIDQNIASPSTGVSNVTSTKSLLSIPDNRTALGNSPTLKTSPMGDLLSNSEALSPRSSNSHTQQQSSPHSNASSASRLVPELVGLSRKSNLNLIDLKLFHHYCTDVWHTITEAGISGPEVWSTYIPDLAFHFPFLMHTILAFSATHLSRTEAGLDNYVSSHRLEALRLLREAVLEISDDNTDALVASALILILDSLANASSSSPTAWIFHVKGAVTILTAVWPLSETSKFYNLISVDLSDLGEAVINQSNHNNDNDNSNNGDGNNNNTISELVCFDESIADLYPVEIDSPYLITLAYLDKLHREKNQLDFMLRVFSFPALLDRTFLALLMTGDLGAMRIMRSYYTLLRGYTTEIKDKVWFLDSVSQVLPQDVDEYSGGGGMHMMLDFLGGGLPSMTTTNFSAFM
Outline: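 Yeast transcription factors carrying a GST tag, as full-length proteins or DNA-binding domains, were produced by PURExpress in vitro transcription/translation. About 100-200 nM protein was applied to universal all-10-mer Agilent arrays, double-stranded by primer extension on fresh or once-stripped slides. Bound protein was detected with fluorescent anti-GST, and scans were normalised with masliner. The Universal PBM Analysis Suite gave each ungapped eight-base word, pooled with its reverse complement, an E-score, a modified Wilcoxon-Mann-Whitney statistic.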

In order of falling “PBM E-score” value:
1. GGTACGAA  0.486
2. TACGAGTA  0.467
3. TACGAGGA  0.466
4. CGGTCGTA  0.464
5. AGGTCGTA  0.458
6. CCTTCGTA  0.453
7. AACGAGGA  0.449
8. CGTACGAA  0.448
9. AACGAGGT  0.447
10. CCGGAACG  0.445
11. ACGGAACG  0.442
12. GCTTCGTA  0.441
13. AACGAGGG  0.439
14. GGGTCGTA  0.439
15. CGATCGTA  0.437
16. GGATCGTA  0.434
17. AACGAGGC  0.434
18. ACTTCGTA  0.434
19. AACGAGTA  0.433
20. ACGAGGCG  0.431
21. CATCGTTC  0.428
22. CCATCGTA  0.428
23. AATCGTTC  0.426
24. GCATCGTA  0.426
25. ACATCGTA  0.423
26. AACGAGTG  0.421
27. AGTACGAA  0.42
28. AACGAGTC  0.419
29. AACGAGTT  0.41
30. AGTACGAT  0.407
31. ACGAGGCA  0.401
32. ACTTACGA  0.393
33. AGATCGTA  0.389
34. GCTTACGA  0.386
35. CCTTACGA  0.383
36. ACGAGGCT  0.382
37. ACGAGGCC  0.376
38. CGTACGTA  0.367
39. AGCGAGTA  0.363
40. CGTACGCA  0.36
41. CACGTACG  0.338
42. AGCGAGTG  0.324
43. GGTACGTA  0.319
44. GCGAGGCA  0.296
45. ACCGAGTA  0.286
46. AGTACGTA  0.283
47. AAACCCGA  0.279
48. AATCGTTA  0.269
49. AGCGAGGA  0.265
50. GGTACGCA  0.263
51. CATCGTTA  0.259
52. GGATCGAA  0.251
53. GCGAGGCC  0.251
54. AGCGAGGG  0.249
55. TCGGGTCA  0.241
56. GTATGAAC  0.234
57. CGGTAAAA  0.228
58. ACCGAGGT  0.225
59. ACGGAACC  0.218
60. GCGTTGAA  0.218
61. CTGCGTTC  0.213
62. AACGCGTT  0.212
63. ACTTACGG  0.207
64. CCTTACGC  0.205
65. CACGAGGA  0.196
66. GCTTCGCA  0.193
67. CGACAAAG  0.192
68. CACGAGGG  0.189
69. CCTTCGCA  0.183
70. ACTACGAT  0.182
71. GACGAGGA  0.175
72. CACGAGGC  0.171
73. AATCGTTG  0.165
74. CGATCGAA  0.164
75. CATCGTGC  0.164
76. GACGAGGC  0.163
77. AACGGGCT  0.16
78. GGATCGGA  0.159
79. ACGGAACT  0.157
80. CACGAGTA  0.157
81. GGGTCGGA  0.135
82. GCATCGGA  0.126
83. GAGAACAA  0.124
84. TAGTCCGA  0.123
85. GCTTCGGA  0.121
86. GACGAGTA  0.117
87. CCGAGGCC  0.117
88. ACTTCGTG  0.116
89. ATCGAGGA  0.115
90. GACGAGTC  0.115
91. ACTCGGCT  0.112
92. CACGAGTG  0.106
93. AGGTCGTC  0.106
94. CGATCGTC  0.104
95. CCTTACTA  0.0754
96. CCTTCGTC  0.0674
97. CCCCGCCA  0.0635
98. ACGGGGAC  0.0581
99. GCATCGAA  0.0551
100. AGTACTAT  0.0505
101. GAGCTTAA  0.0486
102. ACGCTCAA  0.0449
103. CCGAGGCA  0.0444
104. CCGAGGCG  0.0444
105. ACATCGTG  0.0443
106. CTGCGAGC  0.0428
107. CGGTCGGA  0.0409
108. ATTGCTTC  0.0317
109. ACAAATTC  0.0192
110. ACATCGTC  0.0184
111. ACTTCGTC  0.00917
112. CATGAAAA  0.00915
113. GATGTTGC  0.00895
114. CCATCGTC  0.00759
115. AACGCCGC  -0.00584
116. GGCTAGTA  -0.00889
117. ACGCAAGG  -0.01
118. AGATCGTG  -0.0112
119. CAGGAAAA  -0.019
120. GCCGAGAC  -0.0241
121. CACGAGTC  -0.0272
122. CGGTCGTC  -0.0294
123. GGGTCGAA  -0.0301
124. CGGGACAC  -0.0319
125. CCGGAACC  -0.0325
126. AGCCGGAT  -0.0402
127. AGTACGCA  -0.0459
128. CCATATCC  -0.0494
129. ACAGACCA  -0.0504
130. TACTCACA  -0.0537
131. AACTGCAG  -0.0539
132. ACAGTTCC  -0.0566
133. AGAGGGAT  -0.0615
134. AGGTATTA  -0.0627
135. CCGGAACA  -0.0629
136. CGGGACGC  -0.0663
137. CTTTTTCC  -0.068
138. AAGCTTCA  -0.0703
139. ATGTTACA  -0.0708
140. CCGGTCTA  -0.0788
141. AGATCGTC  -0.0821
142. AGAATTGC  -0.0838
143. GCTTACTA  -0.087
144. AGCAATAG  -0.0955
145. AATAACAA  -0.0956
146. GGTCTAAC  -0.0964
147. CTGCACTC  -0.104
148. AGCTGAAA  -0.106
149. CCGCCACA  -0.107
150. GCCTCTAC  -0.123
151. AGGTCGTG  -0.13
152. CCATCGAA  -0.136
153. ACTTACGC  -0.137
154. CGTTGGAG  -0.14
155. GCTTACAA  -0.144
156. CTAGTTAA  -0.153
157. ACTTCCAA  -0.156
158. CCATTGGA  -0.162
159. TAGGACCA  -0.185
160. AGTCCCAA  -0.193
161. CTCAACAG  -0.193
162. ACCAGGCT  -0.198
163. AACCCAGC  -0.207
164. GAGAGACC  -0.21
165. AGATTCCT  -0.227
166. AGGAGGCG  -0.229
167. CCCCCGAG  -0.231
168. AAAGAGGT  -0.244
169. AAAGAGTT  -0.264
170. AAGAGGCT  -0.268
171. AGACCAGC  -0.283
172. CTGACGCA  -0.319
